Experimental data from ChEMBL document CHEMBL3988442, “University of Dundee, Small-Polar-MMV Screening Library” (2021).
Out of some 69,000 compounds screened, about 420 (0.61%) showed an effect of 50% or more. What follows is part of a selection rich in strong results, with near analogues and random picks from the rest.

target: T1, Histidine--tRNA ligase (Leishmania infantum) (UniProt A4I591); assay: Leishmania infantum Histidine tRNA synthetase (LdHisRS); format: functional; design: scale not given: in the data most compounds retested in dose-response had high values; details: 30 µM
T1 sequence (whole entry): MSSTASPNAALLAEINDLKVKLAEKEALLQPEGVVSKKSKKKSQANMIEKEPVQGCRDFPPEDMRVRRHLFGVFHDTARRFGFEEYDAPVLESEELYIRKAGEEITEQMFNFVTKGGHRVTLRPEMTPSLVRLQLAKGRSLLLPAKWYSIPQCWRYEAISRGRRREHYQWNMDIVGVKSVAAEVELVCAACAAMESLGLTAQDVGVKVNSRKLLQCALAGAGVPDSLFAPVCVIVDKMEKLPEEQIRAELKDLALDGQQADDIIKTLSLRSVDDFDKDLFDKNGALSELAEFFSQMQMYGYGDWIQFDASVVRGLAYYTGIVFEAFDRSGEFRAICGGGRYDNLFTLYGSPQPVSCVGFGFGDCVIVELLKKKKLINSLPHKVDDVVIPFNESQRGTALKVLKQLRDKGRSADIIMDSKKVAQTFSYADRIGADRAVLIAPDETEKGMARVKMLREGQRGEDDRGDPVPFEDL

Structure (SMILES) | Percent Effect [%]
O=C(c1ncccn1)N1C[C@@H]2COC[C@]2(c2nnc(C3CC3)o2)C1 | 20.6
Cc1n[nH]c(C)c1-c1cc(-c2cc[nH]c2)nc(N)c1C#N | 31.9
Cc1ccc(-c2nnc(CN3CCc4cnc(C)nc4C3)o2)cc1 | 40
Cc1ccc(CN2CCN(C(=O)C3CCC3)[C@@H]3CS(=O)(=O)C[C@@H]32)cc1C | 20.6
Cc1ccnc(N2C[C@@H]3CC[C@H](C2)N(CC2CCC2)C3=O)n1 | 34.4
CN(C)S(=O)(=O)N1CC[C@]2(O)CCN(c3cc(C#N)ccn3)C[C@@H]2C1 | 15.7
C(=C\c1ccc(CN2CCCC2)cn1)/c1ccccc1 | 22.6
Cc1cc(C)n(C2CN(CC(=O)N(C)Cc3ccsc3)C2)n1 | 43.8
c1cncc(-c2ccc3c(c2)C2(CC3)CCN(c3nncs3)CC2)c1 | 53.3
COc1cc(CNCCn2cc(C)cn2)cc2c1OCCO2 | 9.17
Cc1ccccc1OCC1CCCN(c2cc(N)nc(N)n2)C1 (stereo not given) | 72.3
O=C(C1CCOCC1)N1CCO[C@H]2[C@H](Oc3ccccn3)CC[C@@H]21 | -1
CN(C)CCN1CCO[C@H]2CCN(C(=O)c3cccs3)CC[C@@H]21 | 15.4
Cc1nnc(NCC(c2ccco2)N2CCCC2)c(C#N)c1C (stereo not given) | 60.3
CN1CCC(O)(CCNC(=O)[C@@]23CNC[C@@H]2CN(C2CCCC2)C3)CC1 | 10.3
Cc1noc(C)c1C(=O)N1C[C@@H]2CCCO[C@@H]2[C@H](N(C)C)C1 | 7.96
Cc1ocnc1C(=O)N1CCN(C(=O)CC(C)C)[C@@H]2CS(=O)(=O)C[C@@H]21 | 6.67
NC(=O)CS(=O)(=O)Cc1csc(-c2ccc(F)cc2)n1 | 16.9
COc1ccc(CN2C[C@@H]3OCCN(C)[C@@H]3C2)cc1 | 19.3
COc1ccccc1C(=O)N1CCOC2(CCCN(C(C)=O)C2)C1 (stereo not given) | 8
N#Cc1ccc(N2CCC3(CC2)CC(OCc2cccnc2)CO3)cc1 (stereo not given) | 33.3
O=C(NC1CCCC1)C1Cc2nc(-c3ccsc3)sc2N1CC1CC1 (stereo not given) | 23.6

Structure (SMILES) | Percent Effect [%]
CN(C)S(=O)(=O)N1CC[C@]2(O)CCN(c3nccs3)C[C@@H]2C1 | 20
O=C(c1cncc(N2CCCC3(CCNCC3)CC2)n1)N1CCCCC1 | 31.7
Cc1nc(CN)cc(N2CCC(O)(c3ccc(Cl)cc3)CC2)n1 | 7.04
Cc1c(CN2CCOCC2)c(O)n(CCc2ccccc2)c(=O)c1C#N | 60.5
CCOC(=O)c1n[nH]cc1-c1cncn1CCCn1nc(C)cc1C | 13.1
Cc1cnc(C(=O)N2C[C@H]3CC[C@@H]2CN(c2cnccn2)C3)cn1 | 18.6
CN1CCN(C(=O)c2cc(-c3ccco3)cs2)CC1 | 30
CN(C)c1nc2c(c(N3CCc4ccccc4C3)n1)CCNC2 | 58.6
CN(C)CCO[C@H]1CN(C(=O)c2ccc3c(c2)OCO3)[C@@H]2COC[C@H]12 | 13.7
Cc1ccc(CN2C[C@H]3C[C@H](C(=O)Nc4cccnc4)[C@@H](C2)O3)cc1 | 22
Cc1cccc(CN2C[C@@H]3CN(C4CCOCC4)C[C@@H]3C2=O)c1 | 19.7
N#Cc1ccc(C(=O)N2C[C@H](OCc3cccnc3)[C@H]3COC[C@H]32)cc1 | 6.94
CN(C)C(=O)CN1CC[C@H]2CN(C3CCOCC3)C[C@@H]2C1=O | 11.7
O=C(NCc1cccnc1)[C@H]1C[C@@H]2CCN(c3ccncn3)C[C@H]2O1 | 15.3
CN1C(=O)[C@H]2CC[C@@H]1CN(C(=O)Nc1cccc3ccccc13)C2 | 68.6
Cc1nc(CN2C[C@@H]3CN(C(=O)c4cccn4C)C[C@@H]3C2)cs1 | -1.92
CC(C(=O)NCc1ccc(N2CCNC(=O)C2)cc1)n1cncn1 (stereo not given) | 52
Cc1nc(CN2C[C@@H]3CN(c4ncc(F)cn4)C[C@@H]3C2=O)cs1 | 19.7
CCCn1nc2c(cc1=O)CN(CC1CCCCO1)CC2 (stereo not given) | 79.5
CC(C)Oc1ccccc1C1CC(=O)Nc2nc(N3CCOCC3)sc21 (stereo not given) | 97.5
CCCN1C[C@H]2CC[C@@H]1CN(Cc1cccc(O)c1)C2 | 32.9
COCC(=O)N1C[C@H]2CNC[C@@]2(C(=O)NCc2snnc2C)C1 | 18.6

Structure (SMILES) | Percent Effect [%]
CN1CCN(Cc2nnc(C3CCN(CC4CC4)CC3)n2C)CC1 | 21.1
CCCn1nc2c(cc1=O)CN(Cc1nc(-c3ccoc3)no1)CC2 | 2.67
Fc1cccc(N2C[C@H]3CCN(c4cccnc4)C[C@H]3C2)c1 | 61.5
COc1ccc2c(c1)ncn2C[C@]1(O)CCCN2CCCC[C@@H]21 | 4.2
CCc1ccc(-c2c(C)c(-c3cnn(C)c3)nc(N)c2C#N)o1 | 19.7
COCCOCCNc1cncc(Br)c1 | 45.5
CN1[C@H]2CC[C@@H]1CN(C(=O)c1sccc1S(N)(=O)=O)CC2 | -12.7
CN1CCN(S(=O)(=O)c2ccc(Sc3nccn3C)nc2)CC1 | -3.37
CCCN1C[C@H]2CC[C@@H]1CN(Cc1ccc(-n3cccn3)cc1)C2 | 50.8
CC(=O)N1CC[C@@]2(O)CCCC[C@H]2[C@@H]1c1ccccc1 | -75.8
COCCOc1ccc(F)cc1NCc1nc2ccccc2n1C | 13.2
CCOC1CCN(C(=O)NCc2ccc(CN3CCOCC3)cc2)CC1 | 13.5
Cc1oncc1C(=O)N[C@@H]1CN(c2ncccn2)C[C@@H]2CCCO[C@@H]21 | 20
CS(=O)(=O)N1CCO[C@@H]2CN(C(=O)N3CCOCC3)CC[C@@H]2C1 | 4.5
COc1cc(CC(=O)Nc2cccc(C(=O)N(C)C)n2)ccc1C | 54
CC(C)(C)CC(=O)Nc1ccccc1SCC(N)=O | 9.57
c1ccc(-n2ncc(CNCC3CCCN3c3cccnn3)n2)cc1 (stereo not given) | 65.2
COCCNC(=O)[C@H]1CN(Cc2scnc2C)C[C@H]2OCC[C@@H]12 | 13.3
CS(=O)(=O)N[C@@H]1CN(C(=O)c2cccnc2)[C@@H]2CCCO[C@@H]21 | 8.26
Cn1cc(CN2CC[C@H]3O[C@H](C(=O)NCc4ccco4)CC[C@H]32)cn1 | 9.43
C1CC(CN2C[C@@H]3C[C@@H](c4nnc(C5CC5)o4)O[C@@H]3C2)CCO1 | 11.1
CC(C(=O)NCc1ccc(N2CCNC(=O)C2)cc1)c1cccs1 (stereo not given) | 20.9

Structure (SMILES) | Percent Effect [%]
O=C1N(c2cccc(F)c2)Cc2nc(=O)n(Cc3ccc(Cl)cc3)n21 | 9.78
O=C(Cc1cnc(-c2c(Cl)cccc2Cl)s1)N1CCOCC1 | 64.8
NC(=O)c1cc(-c2cccc(C(=O)O)c2)cs1 | 15.8
Cc1cccnc1[C@H](C)Nc1nc(-c2cccnc2)nc2c1CNC2 | 54.3
Cc1noc(CN2C[C@H]3CC[C@@H]2CN(C2Cc4ccccc4C2)C3)n1 | 20.4
O=C(O)C1c2nc[nH]c2CCN1Cc1ccc(-c2ccccc2)s1 (stereo not given) | 28.8
Cc1nc(-c2ccoc2)n(CC(=O)N(C)CC(C)C)c1C | 15.8
O=C(c1ccncc1)N1C[C@@H]2CC[C@H](C1)N(C(=O)N1CCOCC1)C2 | 12.6
CC(C)c1nc2cc(NC(=O)Cn3ccccc3=O)ccc2o1 | 12
O=C(Nc1ccc2c(ccn2CCN2CCOCC2)c1)c1ccncc1 | 25.7
CNC(=O)[C@H]1C[C@@H]2CCN(Cc3ccc4c(c3)OCO4)C[C@@H]2O1 | 14.6
COC[C@@]12CCO[C@@H]1CCN(C(=O)CCc1ccccc1Cl)C2 | 12.9
Cc1nc(CN2CC[C@@H]3O[C@@H](C(=O)N4CCOCC4)C[C@@H]32)cs1 | 17.4
CCS(=O)(=O)N1CC[C@@H]2[C@H](CC1)N(CC(C)C)CCS2(=O)=O | 10.5
N#Cc1cccc(CNCCC(=O)N2CCc3sccc3C2)c1 | 5.38
Cc1ncsc1C(=O)N1CC[C@@H]2[C@@H](CC1)OCCN2c1cccnc1 | 10.5
COc1cccc(-c2n[nH]c3c2CN(C(=O)c2cccc(=O)[nH]2)CC3)c1 | 65.6
CCCn1nccc1C(=O)N1CCN(C(=O)C2CC2)[C@@H]2CS(=O)(=O)C[C@@H]21 | 0
O=C(c1ccccn1)N1C[C@@H]2CC[C@H](C1)N(C(=O)CCc1ccsc1)C2 | 10.4
COc1cccc(CNCc2ccnc(N3CCOCC3)c2)c1OC | 7.14
CS(=O)(=O)N1CCC2(CC1)CN(CCn1cccn1)C(=O)CO2 | 65.8
COc1cccc(-c2ccc(CNC(=O)c3ccc(=O)n(C)c3)cc2)c1 | 14.6

Structure (SMILES) | Percent Effect [%]
NCC1Cc2cc(-c3cnccn3)cc(Cl)c2O1 (stereo not given) | 11
COc1ccc(-n2cc(CNC(=O)c3cc[nH]n3)nn2)cc1 | 31.2
CCn1nc2c(cc1=O)CN(Cc1nc(CCOC)no1)CC2 | 23.4
NC(=O)CN1CCN(CC2CC2)c2ccccc21 | 56.2
FC(F)(F)c1ccc(-c2cc(NC3CCNCC3)nc3[nH]ccc23)nc1 | 63.9
CNc1nc2c(s1)C(c1ccccc1F)CC(=O)N2 (stereo not given) | 70
CC(C)c1nnc2n1CCN(C(=O)c1ccc(Cn3cccc3)cc1)C2 | 14.9
Cc1csc(N2CCN(C(=O)Cc3ccc(C)s3)CC2)n1 | 35.7
CN1CCCN(C(=O)c2nc3c(s2)CCCN3CC2CC2)CC1 | 48
CCS(=O)(=O)N1CC[C@@H]2[C@@H](CCC(=O)N2CCc2ccccc2)C1 | 9.38
O=C(C1CCC1)N1CCN(Cc2ccc(F)cc2)[C@H]2CS(=O)(=O)C[C@H]21 | 17.8
Cc1sc2nc(CCN)nc(N(CCN(C)C)CC3CCCO3)c2c1C (stereo not given) | 4.42
COCCN1CCCc2sc(C(=O)NCC3CCCO3)nc21 (stereo not given) | 52.8
O=C(c1cncc(N2CCC3(CCNCC3)CC2)n1)N1CCCC1 | 18.4
Cc1ccc(N2CCc3sc(C(=O)N4CCOCC4)cc32)nn1 | 50
Cc1nnc(N2CCc3cncnc3C2)c(C#N)c1C | 65.3
CN1C(=O)CO[C@H]2CN(C(=O)c3ccc4c(c3)CCCC4)C[C@@H]21 | 0
Cc1cc(-c2nn(C)c(Cl)c2CN2CC[C@H](CO)[C@@H](O)C2)no1 | 2.78
Cc1nc(CCN)cc(N2CCC(O)(c3ccccc3)C2)n1 (stereo not given) | 7.04
Cc1ccc(OCC(=O)N2C[C@@H]3CN(C)CCO[C@@H]3C2)cc1 | 5.17
COCCN1CCN(C(=O)c2ccc(COC)o2)[C@H]2CS(=O)(=O)C[C@H]21 | 21.3
COCCCSc1ccc(NCc2scnc2C)cc1 | 9.09
